Bioassay records deposited in PubChem BioAssay by Sanford-Burnham Center for Chemical Genomics.
NALP3 yeast inh = NALP3 inflammasome inhibitors in reconstituted yeast, primary screen, luminescence, uHTS | Yeast reconstituted NLRP3/ASC/caspase-1, beta-gal luminescence, 24 h | 330,000 compounds, 0.39% hits | inhibition, % at 10 µM | AID 2825, 2010;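 active = inhibition of 50% or more; inactive = inhibition below 50%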;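 note: plate controls were induced DMSO wells for no effect and uninduced yeast grown without galactose for full effect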
tim23-1 inh = growth inhibitors of tim23-1 mutant yeast, primary screen, luminescence, uHTS; inhibition, % at 20 µM; S. cerevisiae tim23-1 growth, BacTiter-Glo luminescence, 24 h; 330,000 compounds, 1.3% hits;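 active = growth inhibition of the mutant yeast at or above 50%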;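 note: temperature-sensitive mutant grown at 25 °C; plate controls were DMSO-treated mutant yeast for no effect and medium wells lacking yeast for full effect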
NALP1 inh = NALP1 inflammasome inhibitors in reconstituted yeast, colorimetric, S. cerevisiae, triplicate retest | 280,000 compounds, 0.61% hits | S. cerevisiae NALP1/ASC/caspase-1 growth, X-gal OD620, 72 h | AID 2071, 2009 | inhibition, % at 10 µM; in the data active = inhibition mostly above about 24%, no sharp cut-off; inactive = mostly below about 32%
tim10-1 inh = growth inhibitors of tim10-1 mutant yeast, primary screen, luminescence, uHTS; S. cerevisiae tim10-1 ts strain growth, BacTiter-Glo, 24 h; inhibition, % at 20 µM; 330,000 compounds, 2.2% hits;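 active = inhibition of at least 40%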;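 note: mutant grown at 25 °C; 0% = DMSO wells with yeast and 100% = wells holding no yeast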
TIM10 inh = growth inhibitors of isogenic TIM10 control yeast, primary screen, counter-screen for tim10-1 yeast inhibitor project, luminescence, uHTS; 330,000 compounds, 1.4% hits; inhibition, % at 10 µM; S. cerevisiae TIM10 strain growth, BacTiter-Glo luminescence, 24 h;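 active = inhibition of 40% or more at the single tested concentration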;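 note: wild-type TIM10 isogenic control strain grown at permissive 25 °C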
NALP3 confirm = NALP3 inhibitors retested in yeast, confirmation, luminescence, single concentration | shares compounds with NALP3 yeast inh | yeast expressing human NALP3 | inhibition, % at 10 µM | 1,300 compounds, 81% hits; in the data active = inhibition above about 48%
Casp1 ASC ctr = CASP1-PYCARD signaling inhibition in yeast, confirmatory test, counterassay for NLRP3 inhibitor program, one-dose | shares compounds with NALP3 yeast inh | yeast expressing Caspase-1-ASC, luminescence counter screen | inhibition, % at 10 µM | 1,000 compounds, 66% hits
NALP3 retest = NALP3 inhibitors in yeast, repeat test, confirmation, luminescence, single concentration, retest; shares compounds with NALP3 yeast inh; yeast expressing human NALP3, luminescence read-out; inhibition, % at 10 µM; 1,000 compounds, 53% hits
tim10-1 confirm = growth inhibitors of tim10-1 mutant yeast, confirmation, single concentration, luminescence, S. cerevisiae; shares compounds with tim10-1 inh; S. cerevisiae tim10-1 ts strain growth, BacTiter-Glo, 24 h; inhibition, % at 20 µM; 7,400 compounds, 56% hits;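 active = inhibition of yeast growth at or above a set limit in either of two repeat tests at 20 µM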;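 note: tim10-1 mutant grown at permissive 25 °C to find synthetic lethal compounds; 0% = DMSO yeast wells and 100% = medium wells without yeast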
tim10 confirm = growth inhibitors of wild-type TIM10 yeast, confirmation, counter-screen for tim10-1 synthetic lethality project, single concentration, luminescence, S. cerevisiae; inhibition, % at 10 µM; AID 463215, 2010; 4,600 compounds, 63% hits; S. cerevisiae tim10 strain growth, BacTiter-Glo luminescence, 24 h; shares compounds with TIM10 inh;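 active = inhibition of yeast growth at or above a set limit in either of two replicates at 10 µM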;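 note: this counterscreen used the strain with wild-type TIM10; 0% = yeast with DMSO and 100% = medium wells lacking yeast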
tim23-1 conf = tim23-1 mutant yeast growth inhibitors, confirmation, luminescence, single concentration | S. cerevisiae tim23-1 growth, BacTiter-Glo luminescence, 24 h | inhibition, % at 20 µM | AID 463218, 2010 | shares compounds with tim23-1 inh | 4,400 compounds, 83% hits;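 active = inhibition above about 39% in either of two replicate wells at 20 µM, limit read from the data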;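 note: temperature-sensitive tim23-1 mutant grown at 25 °C; 0% = DMSO wells with yeast and 100% = medium wells without yeast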
* hit, by the source's call; / = no result shown. This is a sample that favours compounds with a hit; in the whole collection about 4% have one here. Cut-off read from the data, not from the text of the source, unless noted: active = inhibition above about 50%; inactive = the rest.

SMILES	NALP3 yeast inh	tim23-1 inh	NALP1 inh	tim10-1 inh	TIM10 inh	tim10-1 confirm	others
CC1CCN(c2ccc(-c3cccs3)nn2)CC1	51.7*	67.8*	8.0	36.9	38.4	/	NALP3 confirm=79.4*;tim23-1 conf=71.7*
O=C(O)c1cccc(N2C(=O)CSC2=S)c1	10.8	10.1	5.3	12.8	14.4	/
CC(Oc1ccc2c3c(c(=O)oc2c1)CCC3)C(=O)NCCCn1ccnc1 (centres undefined)	10.1	3.1	8.5	12.9	1.5	/
O=C(Nc1cccc(Br)c1)c1ccc(CN2CCc3ccccc3C2)cc1	36.2	63.4*	16.6	44.3*	43.7*	31.4*	tim10 confirm=38.0*;tim23-1 conf=74.2*
O=C(NCC(c1ccco1)N1CCN(c2ccccc2F)CC1)OCc1ccccc1 (centres undefined)	-1.5	18.1	-4.0	15.9	-0.7	/
O=C(Nc1ccc(-c2cn3ccccc3n2)cc1)c1cccs1	56.8*	62.4*	0.2	-3.7	42.0*	/	NALP3 confirm=75.8*;Casp1 ASC ctr=72.0*;NALP3 retest=61.9*;tim10 confirm=26.5;tim23-1 conf=71.4*
Cn1ncc2c(O/N=C(\N)c3ccc(C(C)(C)C)cc3)ncnc21	54.0*	55.2*	/	27.3	79.1*	/	NALP3 confirm=78.2*;Casp1 ASC ctr=82.0*;NALP3 retest=66.8*;tim10 confirm=83.8*;tim23-1 conf=23.9
Cc1cc2n(n1)SC(Nc1cc(Cl)ccc1Cl)N2 (centres undefined)	39.6	54.7*	5.2	46.8*	47.9*	34.5*	tim10 confirm=45.4*;tim23-1 conf=37.0*
O=S1(=O)C=C(Sc2nc3ccccc3s2)c2ccccc21	62.1*	66.1*	12.0	69.4*	76.6*	64.7*	NALP3 confirm=63.5*;Casp1 ASC ctr=86.3*;NALP3 retest=59.0*;tim10 confirm=86.0*;tim23-1 conf=12.1
c1ccc(-n2cnc3cc(NCc4cccs4)ccc32)cc1	1.8	51.2*	11.4	45.6*	51.8*	33.0*	tim10 confirm=46.1*;tim23-1 conf=70.2*
COc1ccccc1CNS(=O)(=O)c1c(C)nc2sccn2c1=O	16.0	11.5	16.0	10.2	-1.9	/
Cc1noc2ncnc(Oc3ccc4ccccc4c3)c12	28.7	33.9	6.4	17.1	-3.0	/
COc1cc2cc(-c3ccc(O)cc3O)nc(C)c2cc1OC	20.2	51.4*	16.0	40.1*	45.8*	32.1*	tim10 confirm=42.6*;tim23-1 conf=55.2*
Cc1ccc(CNC(=O)CSc2ncn[nH]2)cc1	14.9	19.2	14.2	17.5	-10.2	/
O=c1c(O)c(-c2cccs2)oc2ccccc12	67.4*	15.5	50.3	41.8*	65.3*	35.2*	NALP3 confirm=86.5*;Casp1 ASC ctr=78.5*;NALP3 retest=73.3*;tim10 confirm=71.2*
CC(=O)c1cccc(NC(=O)COC(=O)CC2CC3CCC2C3)c1 (centres undefined)	9.7	40.7	/	-11.5	31.3	/
CCCCn1c(N)c(N(CCOC)C(=O)COC(=O)COc2cccc(C(C)=O)c2)c(=O)[nH]c1=O	21.2	8.9	/	1.3	-6.3	/
CN(C)c1ccc(/C=C/c2ccc3ccccc3[n+]2C)cc1	52.1*	75.2*	60.3*	84.5*	80.6*	81.4*	NALP3 confirm=32.8;tim10 confirm=8.6;tim23-1 conf=76.1*
CCCC(=O)NC(c1ccccc1OC)c1ccc2cccnc2c1O (centres undefined)	-5.9	26.8	1.1	18.0	-20.7	/
Cc1cc(C)n(C(C[N+](=O)[O-])c2ccc(Cl)cc2)n1 (centres undefined)	22.1	75.7*	101.0*	41.8*	76.8*	54.0*	tim10 confirm=67.5*;tim23-1 conf=29.6
C[C@@H]1CN([C@@H](C)CO)C(=O)c2cccc(NC(=O)c3nc4ccccc4s3)c2O[C@@H]1CN(C)CC1CC1	12.8	3.6	/	-7.7	11.2	/
O=c1c(O)c(-c2cc(O)c(O)c(O)c2)oc2cc(O)cc(O)c12	13.7	23.0	/	-10.8	-20.4	/
O=C(Nc1cccc(Cl)c1)c1cnn2cccnc12	53.5*	45.3	3.0	23.2	51.6*	/	NALP3 confirm=78.8*;Casp1 ASC ctr=43.4;NALP3 retest=56.0*;tim10 confirm=35.0*
CC(=O)Nc1ccc(N(C(=O)c2ccco2)C(C(=O)NC2CCCCC2)c2ccccc2)cc1 (centres undefined)	4.4	11.4	-10.8	7.4	-7.4	/
O=C(Nc1ccc2c(c1)Cc1ccccc1-2)c1ccncc1	53.2*	42.7	49.2	17.9	56.9*	/	NALP3 confirm=-16.5;tim10 confirm=3.6
SMILES	NALP3 yeast inh	tim23-1 inh	NALP1 inh	tim10-1 inh	TIM10 inh	tim10-1 confirm	others
Clc1ccc(OCCn2cnc3ccccc32)c(Cl)c1	71.0*	54.1*	14.3	24.1	6.8	/	NALP3 confirm=62.0*;Casp1 ASC ctr=77.3*;NALP3 retest=63.2*;tim23-1 conf=28.2
CC(=O)Nc1cccc(-c2cc(-c3c(Cl)cccc3Cl)no2)c1	52.0*	61.4*	/	35.0	44.0*	/	NALP3 confirm=46.7;Casp1 ASC ctr=53.0*;NALP3 retest=51.6*;tim10 confirm=28.4;tim23-1 conf=40.7*
CCOc1ccc(N2C=Nc3ccc(OCC)cc3C2)cc1	58.6*	32.6	36.2	42.3*	-1.1	24.6	NALP3 confirm=60.6*;Casp1 ASC ctr=60.0*;NALP3 retest=51.4*
COc1ccccc1OCCCc1c(C)n[nH]c1C	51.4*	-49.7	42.6*	21.0	52.4*	/	NALP3 confirm=88.2*;Casp1 ASC ctr=94.6*;NALP3 retest=80.8*;tim10 confirm=50.9*
Cc1csc2nc(O)c(C(=O)NCCC3=CCCCC3)c(=O)n12	55.9*	65.6*	/	33.9	34.5	/	NALP3 confirm=74.6*;Casp1 ASC ctr=28.9;NALP3 retest=55.1*;tim23-1 conf=44.1*
COc1ccccc1NC(=O)CCNC(=O)c1ccc(C)cc1	32.7	1.1	2.5	-2.0	-8.2	/
Cc1ccc(S(=O)(=O)Nc2ccc3nc(C)sc3c2)cc1	22.5	-20.4	2.0	-7.2	-1.1	/
NNc1nc(-c2ccccc2)c2cc(Br)ccc2n1	16.2	62.1*	6.2	43.8*	56.3*	47.8*	tim10 confirm=30.1;tim23-1 conf=28.1
C/C(=N\Nc1ccc(C(=O)O)cc1)c1ccc(Br)cc1	12.0	36.6	2.1	0.1	7.8	/
CC1(C)COC(/C=C/c2cccc([N+](=O)[O-])c2)=N1	55.1*	58.8*	11.2	60.0*	46.8*	42.6*	NALP3 confirm=62.1*;Casp1 ASC ctr=73.6*;NALP3 retest=57.3*;tim10 confirm=45.5*;tim23-1 conf=40.5*
CCN1/C(=C/C=C/c2oc3ccc(-c4ccccc4)cc3[n+]2CC)Oc2ccc(-c3ccccc3)cc21	66.7*	-54.3	51.2*	61.3*	62.9*	-6.3	NALP3 confirm=67.7*;Casp1 ASC ctr=22.4;NALP3 retest=43.2;tim10 confirm=42.2*
Cc1ccn(-c2ccc(NC(=O)c3cccs3)cc2)n1	59.2*	74.9*	-10.8	13.5	37.7	/	NALP3 confirm=81.8*;Casp1 ASC ctr=64.4*;NALP3 retest=35.2;tim23-1 conf=68.6*
